# Screening results from PubChem.
# The list is not random: actives were taken first. Their share in the collection is about 6%.
# Chronic BCR inh – chronic active BCR signaling inhibition; ABC-DLBCL IkBa-CBG/CBR reporter, luminescence ratio, 4 h; Potency, µM (doses to about 46.1 µM), for the others: at the top dose activity change, negative = inhibition, actives largely listed as inhibitors; 340,000 compounds, 0.05% hits; active means well fitted inhibition curve with a large enough effect in the signal ratio, with a control signal flat, not every such curve was filed as active; inconclusive means small, poorly fitted or top-dose-only effect, or effect the other way, or a change in a side signal; the % refers to the signal ratio;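 further: potency means the concentration at half of the fitted maximal effect; plate controls were basal doxycycline-induced cells for no effect and cells given 10 µM MG132 for full effect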
#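 Doxycycline induced both beetle luciferases in TMD8 lymphoma cells; IKK-driven degradation limits the IkappaBalpha-fused green signal, while red luminescence normalises for cell number and nonspecific effects. Compounds tested up to 46 uM, 4 hrs.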
# D1 agonist – agonists of human D1 dopamine receptor; activation, % at 2 µM; AID 504660; 360,000 compounds, 1% hits; P21728; HEK293 T-REx D1 cells, calcium flux, agonist mode; in the data active means activation above about 30%; further: 0% is about no effect
# Target sequence (P21728 whole entry, looked up): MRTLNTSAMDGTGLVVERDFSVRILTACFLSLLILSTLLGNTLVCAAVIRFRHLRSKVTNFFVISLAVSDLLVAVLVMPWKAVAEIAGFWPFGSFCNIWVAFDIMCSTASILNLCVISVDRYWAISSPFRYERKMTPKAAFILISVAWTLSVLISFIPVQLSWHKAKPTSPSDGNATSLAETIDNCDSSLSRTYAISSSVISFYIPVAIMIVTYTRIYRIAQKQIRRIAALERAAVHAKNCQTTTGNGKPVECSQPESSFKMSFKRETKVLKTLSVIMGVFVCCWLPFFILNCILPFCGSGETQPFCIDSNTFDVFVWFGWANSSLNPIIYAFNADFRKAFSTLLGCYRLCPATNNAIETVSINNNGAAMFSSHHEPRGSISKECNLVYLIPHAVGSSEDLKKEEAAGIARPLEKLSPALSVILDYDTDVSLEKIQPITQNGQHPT
#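 Agonism was scored from calcium flux recorded over 180 s (1 read/s) after pintool compound addition, following a 10-cycle baseline. Cells were inducible force-coupled HEK293 TREx D1, plated overnight at 30 C and loaded with no-wash calcium dye.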
# D1 PAM – potentiators of human D1 dopamine receptor; P21728; HEK293 TREx D1 cells, calcium flux, dopamine EC20 potentiation; potentiation, % at 10 µM; 360,000 compounds, 0.036% hits; in the data active means potentiation above about 30%; further: 0% is about no effect
# DRD3 agonist – D3 dopamine receptor (human) agonism; P35462; D3R DiscoveRx beta-arrestin cells, luminescence, 90 min; max activation, %; 410,000 compounds, 0.58% hits; AID 652048; in the data active means max activation above about 30%; further: 0% is about no effect
#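 Cells at 1500/well, incubated overnight, then treated with pinned compounds (dopamine as control) for 90 min at 37 degrees C. DiscoveRx reagent added for 30 - 60 minutes at room temperature; luminescence read.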
# D3 antag – blocks the human D3 dopamine receptor | P35462 | D3R cells, DiscoveRx beta-arrestin luminescence, antagonist mode; hits give low values | max response, negative = inhibition, % | 360,000 compounds, 2.5% hits | AID 652054; in the data active means max response below about -50%; inconclusive means no clear call, values can overlap the other calls; further: on the % scale 0 is the no-effect control and ±100 the full control effect
#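 Cells plated overnight at 1500 cells/well, then exposed to library compounds with dopamine controls for 90 minutes at 37 degrees C. DiscoveRx reagent added for 30–60 minutes at room temperature; luminescence read, quantitative HTS format.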
# D1 antag – human D1 dopamine receptor antagonism. P21728. AID 504652. HEK293 TREx D1 cells, calcium flux, dopamine EC80; hits give low values. activity change, negative = inhibition, % at 10 µM. 360,000 compounds, 3.2% hits; in the data active means activity change below about -30%; further: on the % scale 0 is the no-effect control and ±100 the full control effect
#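 Compound effects on dopamine-evoked calcium signalling were measured in tetracycline-induced HEK293 Trex D1 cells. Dopamine at EC80 followed a 180 s compound pre-read, and fluorescence was tracked kinetically for 180 s more.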
# The depositor's hits bear a star; ? = inconclusive; . = no result given.
SMILES,Chronic BCR inh,D1 agonist,D1 PAM,DRD3 agonist,D3 antag,D1 antag
Oc1ccc(-c2ccccc2)cc1CN1CCCCCC1,?,2,-3,-18,-93*,-4
Nc1c(Cl)cc(-c2[nH]c3cc(C(=O)NCCO)ccc3c(=O)c2O)cc1Cl,-6%,12,-4,35*,32,12
CC(C)C[C@H]1CN([C@@H](Cc2ccccc2)CN2CCC[C@H]2CN2C(=O)C(=O)NC[C@@H]2Cc2ccccc2)C(=O)C(=O)N1CCc1ccccc1,.,.,.,4,17,.
O=C(NN=C1CCCC1)NC1CCCCC1,-10%,3,1,0,?,7
CCCCNC(=O)C1(C)CCCCN1C(=O)c1ccc(F)c(C)c1 (centres undefined),.,.,.,-2,?,.
COc1cc(OC)c(NC(=O)c2nnn(Cc3ccc(C)cc3)c2N)cc1Cl,.,10,1,-5,.,8
Cc1ccc(-n2ncc(C(=O)Nc3ccc(Cl)cc3)c2C2CCNCC2)cc1C,-15%,2,3,6,-2,-44*
OC(c1ccccc1)c1nc(-c2cccc(C(F)(F)F)c2)cs1 (centres undefined),.,.,.,-1,0,.
Cc1ccccc1Nc1nc(C#N)nc(NC2CCCC2)n1,.,3,-5,.,.,-13
COc1ccc(C(c2sc3nc(C)nn3c2O)N2CCN(Cc3ccccc3)CC2)cc1OC (centres undefined),?,2,-11,0,6,-51*
CCN(CC)c1ccc(/C=C/C(=O)c2ccc(Br)cc2)cc1,12%,425*,-8,-8,-14,-67*
CC(C)(C)c1ccc(/C=C(\c2nc3ccccc3[nH]2)S(=O)(=O)c2ccccc2)cc1,.,.,.,-10,-66*,.
COc1ccc(F)c(CN(C)CC2CCCN(CCc3ccc(F)cc3)C2)c1 (centres undefined),8%,3,-12,-20,8,-58*
CSc1ccccc1NC(=O)Nc1ccc(F)c(Cl)c1,?,9,-4,-24,-13,-32*
CC(=O)NCCc1nc2cc(NS(=O)(=O)c3ccccc3)ccc2n1C,-8%,2,-1,0,13,-4
COC(=O)N/N=C(\C)c1cccs1,-1%,0,5,-8,-23,-5
CC(C)CCN1CCN(Cc2cccn2-c2cccnc2)CC1CCO (centres undefined),7%,30*,-1,-9,-12,34
COC(=O)C1=C(C)NC(C)=C(C(=O)OC)C1c1ccc(N(C)C)cc1,21µM*,-1,-3,-3,-3,16
CCOc1cccc(NC(=O)C2CC(=O)N(CC)C(=Nc3ccc(F)cc3)S2)c1 (centres undefined),.,6,-3,3,.,-16
O=c1[nH]cnc2sc3c(c12)CCN(Cc1ccccc1)C3,-1%,3,-7,74*,43,-8
COc1ccccc1NC(=O)Nc1cc(NC(=O)Nc2ccccc2OC)c(C)nc1C,4%,1,-8,-1,2,-93*
CCC(C)(C)NC(=O)CN(C(=O)c1snc(C(N)=O)c1N)c1ccc2c(c1)OCCO2,-18%,1,-8,0,-19,8
CCOC(=O)C1CCN(S(=O)(=O)c2cc(-c3onc(C)c3C)ccc2OC)CC1,.,1,-1,-1,.,30
COc1ccc(Br)cc1S(=O)(=O)N(CC(=O)N1CCOCC1)c1ccccc1,-2%,3,0,-7,-120*,0
COc1ccc(CCNc2ccc(S(=O)(=O)N3CCN(C)CC3)cc2[N+](=O)[O-])cc1,0%,11,-3,-15,-11,-32*
COc1ccc(C(=O)N2CCN(Cc3ccc(OC)c(OC)c3)CC2)cc1,-1%,-1,-7,-19,-3,20
